Bioassay records from PubChem BioAssay.
GLA inh pH 4.5 – inhibitors of human alpha-galactosidase A at pH 4.5; purified enzyme, 4-MU-alpha-Gal fluorescence, pH 4.5; activity change, negative = inhibition, % at 105 µM; 230,000 tested, under 10 active; AID 1467;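 further: 0% = full activity with enzyme and -100% = basal without enzyme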
GLA spleen mod – alpha-galactosidase A (human) modulation. P06280. human spleen homogenate, 4MU-alpha-Gal fluorescence, 40 min. Potency, µM (doses to about 80 µM), inactives show at the top dose activity change, negative = inhibition, most hits filed as inhibitors. 240,000 tested, 0.008% active;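 further: potency means the concentration at half of the fitted maximal effect; 0% = enzyme with vehicle and -100% = no enzyme basal signal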
Target sequence (P06280 32-429 limits assumed): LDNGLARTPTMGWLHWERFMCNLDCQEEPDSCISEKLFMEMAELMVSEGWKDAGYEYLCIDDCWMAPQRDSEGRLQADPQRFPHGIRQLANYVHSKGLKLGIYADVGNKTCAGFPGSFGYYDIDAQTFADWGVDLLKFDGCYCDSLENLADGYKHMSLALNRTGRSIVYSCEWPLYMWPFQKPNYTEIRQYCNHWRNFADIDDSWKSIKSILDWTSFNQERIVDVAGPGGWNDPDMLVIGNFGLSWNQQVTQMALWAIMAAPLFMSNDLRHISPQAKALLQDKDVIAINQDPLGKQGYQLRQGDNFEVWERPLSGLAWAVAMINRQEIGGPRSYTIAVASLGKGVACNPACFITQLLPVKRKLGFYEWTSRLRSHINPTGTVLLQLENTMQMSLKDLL
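Inhibition or activation of alpha-galactosidase in human spleen homogenate is scored by 4-MU fluorescence after 40 min at 37C, pH 5.0, with 1 mM substrate. AC50s come from concentration-response fitted to the Hill equation.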
HttQ103 aggreg – inhibitors of mutant huntingtin aggregate formation in PC12 cells. PC12 HttQ103-GFP aggregates, Acumen cytometry, 40 h. Potency, µM (series often up to 46.1 µM), for inactives: at the highest dose activity change, negative = inhibition, actives largely listed as inhibitors. 220,000 tested, 1.1% active. AID 1688; further: potency means the concentration at half of the fitted maximal effect; on the % scale 0 is the no-effect control and ±100 the full control effect; nearly all actives have a fitted effect of over 60% in size
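Ecdysone-promoter PC12 model expressing HTT exon 1 Q103 fused to GFP, induced by tebufenozide at 100 nM final. Compounds titrated; aggregates sized 1–25 µm scored on a 488 nm laser cytometer.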
PKM2 activator – activators of human pyruvate kinase M2. P14618. purified PKM2, Kinase-Glo ATP luminescence, activation; response scale: 0% is enzyme alone, no compound. Potency, µM (series often up to 57.5 µM), for inactives: at the highest dose activation, most hits filed as activators. 260,000 tested, 0.34% active; further: potency means the concentration at half of the fitted maximal effect; on the % scale 0 is the no-effect control and ±100 the full control effect; nearly all actives have a fitted effect of over 55% in size
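Purified hPK-M2 (>95%) run at intermediate activity with 0.1 mM ADP and 0.5 mM PEP in 50 mM imidazole pH 7.2, KCl, MgCl2; 1 h room temperature. ATP formed read by Kinase-Glo luminescence; normalized to uninhibited and no-enzyme controls.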
HTT ATP protect – Huntington cell model cytoprotection by ATP luminescence; PC12 HTT-Q103 induced, cytoprotection, ATP luminescence, 40 h; 230,000 tested, 0.14% active; Potency, µM (highest dose often 56.4 µM), for inactives: cytoprotection (ATP increase), actives largely listed as activators; further: potency means the concentration at half of the fitted maximal effect; % of control where 0% means no effect; nearly all actives have a fitted effect of over 45% in size
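PC12 cells with ecdysone-inducible HTT exon 1 Q103-GFP, induced with 100 nM tebufenozide and co-treated with library compounds in a dose series (1536-well, 1500 cells/well). Cytoprotection read as ATP content by ATPlite luminescence.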
* hit, by the source's call; ? = inconclusive; / = no result given; [ ] = another dose, or the depositor's remark. Hits are enriched below; roughly 1.2% of the tested compounds scored in any of these assays. The call rests on the fitted dose curve; in most records, active means well fitted curve in the direction sought with a large enough effect; inconclusive means small, poorly fitted or top-dose-only effect, or another doubt; inactive means no such curve, though single readings can be large; an effect the other way counts as inactive or inconclusive.

SMILES	GLA inh pH 4.5	GLA spleen mod	HttQ103 aggreg	PKM2 activator	HTT ATP protect
O=[N+]([O-])c1cc(Cl)c(O)c2ncccc12	-24.2	2.5%	7.94µM*	?	-164.6%
COC(=O)c1ccc(C(NC(=O)OCc2ccccc2)/C(I)=C/[C@@H](C)C(=O)NCc2ccc(OC)c(O)c2)cc1 (some centres not stated)	?	0.1%	/	2.9%	1.4%
NCCCCC(N)C(=O)NC(Cc1ccc(O)cc1)C(=O)NC(CCCCN)C(=O)O (configuration not stated)	-0.6	8.0%	/	/	/
Cn1c(N)c(C(=O)c2ccc(Cl)cc2)c(=O)n(C)c1=O	3.8	2.9%	2.51µM*	13.7%	-0.6%[10 µM]
COc1ccc(Cn2c(=O)[nH]c3cc(C(=O)N4CCN(c5ccccc5OC)CC4)ccc3c2=O)cc1	/	/	/	28.3%	/
COc1ccc2c(c1)OC(=O)CC2c1ccc2c(c1)OCO2 (configuration not stated)	-24.0	0.9%[119 µM]	/	/	-3.2%
CC(C)=NOc1cc(NC(=O)CCl)cc([N+](=O)[O-])c1	5.3	4.6%	3.16µM*	0.9%	/
Cc1ccc(C(=O)Nc2nc(C(C)(C)C)cs2)s1	1.6	-1.5%	?	6.3%	-64.0%
COc1ccc(OC)c(-c2c3cc(O)c(=O)cc-3oc3cc(O)c(O)cc23)c1	-18.0	-1.1%	5.01µM*	5.3%	/
COc1cccc(Nc2nc3ccccc3nc2NS(=O)(=O)c2cccs2)c1	0.3	8.2%	14.1µM*	22.6%	-76.6%
O=C1[C@@H]2C=CC=CC2=NC(=S)N1CCN1CCC(=C(c2ccc(F)cc2)c2ccc(F)cc2)CC1	/	/	/	/	23.4%[1.9 µM]
O=C(Nn1cnnc1)C(c1ccccc1)c1ccccc1	2.0	2.7%	27.1%	31.6µM*	-17.7%
COc1ccc(N/N=C(\C#N)C(N)=O)cc1	-2.2	-4.1%	-12.1%	-8.3%	0.2%[10 µM]
O=Nc1c(O)[nH]c2c(Cl)c(Cl)ccc12	/	11.9%	/	/	/
CC(=O)NC1=C(OS(=O)(=O)c2ccc(C)cc2)CN(C)C1=O	/	/	/	/	5.2%[10 µM]
Cc1cc(NC(=O)CSc2ncn(-c3ccccc3)n2)no1	3.3	1.0%	7.2%	25.1µM*	-11.1%
Nn1cc(Br)c(=O)[nH]c1=O	/	-2.7%	/	/	-23.1%
N=C(N)c1ccc(/C=C\c2ccc(C(=N)N)cc2)cc1	/	/	/	/	13.7%[10 µM]
CN1CCCC2(CCN(C(=O)c3cccc(F)c3)CC2)C1	/	12.7%	/	/	9.3%
O=C(Nc1nc2ccccc2s1)c1ccc(OCC2CCCO2)cc1 (configuration not stated)	1.0	-13.7%	31.6µM*	-8.2%	-4.9%[10 µM]
Cc1cccc(-n2nnnc2SCC(=O)Nc2cccc(S(N)(=O)=O)c2)c1	-12.5	-1.7%	9.3%[9.22 µM]	5.01µM*	11.1%[10 µM]
Brc1ccc(C2=CC(c3cccs3)n3ncnc3N2)cc1 (configuration not stated)	15.2	10.9%	?	2.9%	-53.7%
Brc1ccccc1OCCCCn1cnc2ccccc21	-0.9	-6.7%	?	4.5%	2.2%[10 µM]
CCC(=O)Nc1cc(ON=C(C)C)cc([N+](=O)[O-])c1	3.5	-4.4%	16.0%	-1.9%	/
CCN(CC)CCn1nc2c3c(cccc3c1=O)-c1ccccc1-2	5.2	-14.0%	0.631µM*	-6.0%	-92.6%[10 µM]
SMILES	GLA inh pH 4.5	GLA spleen mod	HttQ103 aggreg	PKM2 activator	HTT ATP protect
O=C1C[C@H]2C(=O)[C@@H]1[C@@H](C(=O)O)[C@H]2C(=O)O	/	/	/	/	-22.3%[10 µM]
Cc1ccccc1-c1cc(C(=O)Nc2sc(C)c(C)c2C(N)=O)c2ccccc2n1	-12.3	3.6%	?	-3.4%	-54.8%
N#Cc1c(N)n(CCNC(=O)c2ccccc2)c2nc3ccccc3nc12	?	2.9%	5.4%	17.8µM*	/
Cn1ncc([N+](=O)[O-])c1C(=O)Nc1ccn(Cc2ccccc2F)n1	2.8	7.7%	7.3%	5.1%	-0.1%
CC(C)C(=O)N(c1ccc2oc(=O)sc2c1)S(=O)(=O)c1cccs1	-11.6	-4.0%	/	?	12.6µM*
CCOC(=O)C1=C(C)N(C)C(=S)NC1c1ccc(Cl)cc1 (configuration not stated)	-9.3	-2.6%	20µM*	-0.4%	/
COc1cccc(/C=N/NC(=O)c2ccc(=O)n(C)c2)c1O	1.6	-1.9%	7.94µM*	-0.1%	-84.0%[10 µM]
CC(=O)c1c(O)c2ccccc2n(C(C)C)c1=O	1.8	0.1%	12.6µM*	-2.6%	-30.7%
O=S(=O)(Nc1ccc(-n2cccc2)cc1)c1ccccc1	2.8	0.8%	16.3%	15.8µM*	19.7%[10 µM]
Cn1nnnc1SCCNCc1cc(Cl)ccc1OCc1ccccc1	-3.4	-8.7%	25.1µM*	4.0%	16.5%[10 µM]
COc1ccc(OC)c(S(=O)(=O)N2CCN(c3ccccc3)CC2)c1	/	/	/	1.5%	/
CC[C@H]1C2=C3C(CC[C@H]4C(OC)OC[C@](C)([C@@H]34)N(C(=O)OC(C)(C)C)C2)C(CO)C1CO (some centres not stated)	-3.6	8.1%	/	-0.5%	-33.4%
COc1ccc(C)cc1S(=O)(=O)N(CC(=O)NCc1ccc(Cl)cc1)Cc1ccccc1	-8.1	1.2%	28.2µM*	-0.8%	-25.4%[10 µM]
Cc1cc(NC(=O)CSc2nc3c(cc2C#N)CCC3)no1	/	/	/	2.51µM*	/
CCOc1cccc(/C=N/Nc2ccc(S(=O)(=O)N(CC)CC)cn2)c1O	4.2	6.8%	1.41µM*	11.5%	-65.6%[10 µM]
CCOC(=O)OCC1OC(C#Cc2ccc(F)cc2F)C=CC1OC(=O)OCC (configuration not stated)	/	2.3%[17.5 µM]	/	/	-4.6%[10 µM]
Cc1cc([N+](=O)[O-])ccc1-c1ccc(C2Nc3ccccc3C(=O)N2O)o1 (configuration not stated)	-2.9	8.3%	?	14.1µM*	-41.2%
COC(=O)c1cnn(-c2nc(OC)cc(OC)n2)c1C	-12.7	-11.9%	-17.1%	2.3%	-26.5%[10 µM]
CC(C)c1ccc(-n2c(-c3ccccc3)c[n+]3c2CCc2ccccc2-3)cc1	10.7	-11.3%	1.58µM*	-2.8%	-53.7%[10 µM]
O=C(NCCc1c[nH]c2ccccc12)C(=O)NCC(c1cccnc1)N1CCN(c2ccccc2)CC1 (configuration not stated)	?	3.0%	3.55µM*	0.5%	/
CCCCn1c(=O)[nH]c(=O)c2c1nc(-c1ccc(-c3ccccc3Br)o1)n2CC	-3.9	2.2%	-19.0%	15.8µM*	-27.5%
O=C(Cc1ccccc1)NC1CCN(S(=O)(=O)c2cccc(F)c2)CC1	6.3	9.6%	2.5%	28.2µM*	-18.9%
CCN1C(=O)[C@H]2[C@H]3[C@H](O)[C@H](O)C/C(=N/NC(=O)OCc4ccccc4)[C@H]3CC[C@@H]2C1=O	/	-11.2%[17.5 µM]	/	/	-10.6%[10 µM]
NCCCCCc1cnc[nH]1	-22.9	-4.9%	/	/	0.794µM*
CCOC(=O)c1ccccc1O	/	/	9.7%	/	16.6%
C/C(CCc1oc2c(Br)cc(Br)cc2c1-c1ccc(C)o1)=N\O	-3.2	-0.7%	11.1%	15.8µM*	0.4%[10 µM]
O=[N+]([O-])c1ccc(-c2nc(C(Cl)Cl)c3ccccc3n2)cc1	4.1	5.4%	1.78µM*	-2.2%	-85.8%[10 µM]
CCOC(=O)Cc1c(C)nc2c(C#N)c[nH]n2c1=O	4.9	4.3%	14.6%	-0.5%	-8.9%
